KCNQ2 pot – enhances the rat KCNQ2 potassium channel | O88943 | CHO-K1 KCNQ2, FluxOR thallium flux fluorescence; active compounds read high | B-score at 10 µM | actives 0.54% (n = 310,000);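 active = fluorescence ratio B-score at least 3 SD of library B-scores, with initial fluorescence B-score within 3 of them, cut at about 5.3 in these data; same plate scores as AID 2156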;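 also: B-score of peak minus minimum over baseline fluorescence ratio after K+ and Tl+ stimulus; positive B-score means potentiation of KCNQ2 with more thallium influx and brighter signal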
Target sequence (O88943 whole entry, looked up): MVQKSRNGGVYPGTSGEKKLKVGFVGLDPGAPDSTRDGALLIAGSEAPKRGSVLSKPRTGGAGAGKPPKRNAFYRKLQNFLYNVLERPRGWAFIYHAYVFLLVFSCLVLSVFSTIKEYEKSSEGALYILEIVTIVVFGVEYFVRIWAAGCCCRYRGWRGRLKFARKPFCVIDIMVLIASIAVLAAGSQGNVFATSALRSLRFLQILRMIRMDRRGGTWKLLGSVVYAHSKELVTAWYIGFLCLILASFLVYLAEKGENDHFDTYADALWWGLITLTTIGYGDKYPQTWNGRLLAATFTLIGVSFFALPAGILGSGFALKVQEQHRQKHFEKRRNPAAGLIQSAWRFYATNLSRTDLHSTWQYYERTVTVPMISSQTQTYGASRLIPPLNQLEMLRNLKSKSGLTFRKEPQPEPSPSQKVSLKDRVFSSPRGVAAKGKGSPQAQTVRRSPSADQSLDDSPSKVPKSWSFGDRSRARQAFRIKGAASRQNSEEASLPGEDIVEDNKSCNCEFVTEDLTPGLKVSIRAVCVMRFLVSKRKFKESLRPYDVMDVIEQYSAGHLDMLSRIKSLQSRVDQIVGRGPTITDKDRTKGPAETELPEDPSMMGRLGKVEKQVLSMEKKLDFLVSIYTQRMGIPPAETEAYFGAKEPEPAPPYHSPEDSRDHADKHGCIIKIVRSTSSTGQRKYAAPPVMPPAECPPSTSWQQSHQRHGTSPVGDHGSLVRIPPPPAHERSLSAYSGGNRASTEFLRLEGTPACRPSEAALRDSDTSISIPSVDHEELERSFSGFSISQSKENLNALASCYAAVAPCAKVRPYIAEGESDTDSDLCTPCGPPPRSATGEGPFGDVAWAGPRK
KCNQ2 inh – blocks the rat KCNQ2 potassium channel. B-score at 10 µM. actives 1.1% (n = 310,000). CHO-K1 KCNQ2, FluxOR thallium flux, 20 min; active compounds read low. AID 2156;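 active = fluorescence ratio B-score at most minus 3 library SDs, with starting brightness B-score within 2 library SDs, cut at about -5.5 in these data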
Numbers stand for hits; - = inactive; . = no result given. Only some compounds are listed: those with a hit (about 1.6% of all), similar ones and a draw of the others.

SMILES	KCNQ2 pot	KCNQ2 inh
CCOc1ccc(NC(=O)CCNC(=O)Cn2ccc3ccccc3c2=O)cc1	.	-
CCCc1nc(NCc2ccccc2)c(C#N)c2c1CCCC2	.	-
O=C(N/N=C/c1cc(Br)ccc1O)c1ccccc1Cl	9.07	-
Cc1csc(NC(=O)c2cc3c(s2)CCCCC3)n1	-	-
CCOC(=O)COc1c(OC)cc(Cl)cc1C1Nc2ccccc2C(=O)N1c1ccccc1 (centres undefined)	-	-5.6
CCOC(=O)C1CCN(CC(=O)Nc2ccc(S(=O)(=O)N3CCC(C)CC3)cc2)CC1	-	-
CCOc1ccc(C(=O)N2CCC3(CC2)NCCc2[nH]cnc23)cc1	.	-
CCOC(=O)Cn1c2c(c(=N)c3ccccc31)CCC2	-	-
CN1c2ccccc2C(C)(C)C12C=Cc1cc(O)ccc1O2 (centres undefined)	-	-7.1
CC(C)(C)n1nc2c(c1NC(=O)COc1ccc(Cl)cc1)CSC2	.	-
CCOC(=O)c1c(NC(=S)NCCc2ccccc2)sc2c1CC(C(C)C)OC2 (centres undefined)	7.54	-
CCN(CC1COc2ccccc2O1)C(=O)c1ccc(Cl)c(S(=O)(=O)N2CC(C)OC(C)C2)c1 (centres undefined)	.	-
O=C(NCCN1CCOCC1)/C(=C/c1ccco1)NC(=O)c1ccccc1	-	-
CCC1(c2ccc(Cl)cc2)NC(=S)N(c2ccc(C)cc2)N1 (centres undefined)	17	-
O=C(Nc1ccc2[nH]c(=S)sc2c1)c1ccccc1	16	-
Cc1ccc(OCCN2CCN(c3ncnc4sc(C)c(C)c34)CC2)cc1	.	-
CC(C)C1OC2c3cccc4cccc(c34)C2N1c1ccccc1 (centres undefined)	-	-5.73
CC(=O)Nc1ccc(N2C(C(C)=O)=NN(c3ccccc3)C2c2cccs2)cc1 (centres undefined)	-	-
NC(=O)CC(NC(=O)Cc1cccc2ccccc12)c1ccc(N2CCC(N3CCCC3)CC2)c([N+](=O)[O-])c1 (centres undefined)	-	-
CCOC(=O)C1=NNC(C(=O)c2ccccc2)C1c1ccc(C)cc1 (centres undefined)	.	-
CC(C)(C)NC(=O)C(=O)NNC(=O)COc1ccc(Br)cc1	6.2	-
CCC(C)C(NS(=O)(=O)c1ccc(C)cc1)C(=O)O (centres undefined)	-	-
COc1ccc(NC(=O)N(Cc2cccnc2)Cc2ccccc2Cl)c(OC)c1	-	-5.79
COC(=O)c1cn(C(=O)c2cc(C)cc(C)c2)c2ccccc12	-	-
O=C(Nc1ccccc1N1CCCCC1)C1CCN(S(=O)(=O)c2cccc(C(F)(F)F)c2)CC1	-	-6.9
SMILES	KCNQ2 pot	KCNQ2 inh
O=C(NN=C1c2ccccc2-c2ccccc21)c1cccc(Br)c1	17	-
Cc1ccc(CNC(=O)c2cc(=O)c3ccccc3o2)cc1	-	-
COc1cc(C(=O)N(C)CCOc2ccccc2)ccc1OCC(=O)Nc1cccc(C(F)(F)F)c1	-	-6.7
CC1(C)SC(=S)N(/N=C/c2ccc(O)cc2)C1N(O)C(=O)Nc1ccc([N+](=O)[O-])cc1 (centres undefined)	-	-7.55
Cc1ccccc1NC(=S)Nc1ccc(Br)cc1	-	-
COc1ccc(NC(=O)CSc2ccc3nnc(CCNC(=O)c4ccccc4)n3n2)cc1OC	-	-
CCn1cc(Cl)c(C(=O)Nc2nccs2)n1	.	-
O=C1c2ccccc2C(=O)C12OC(c1ccccc1)C1(C(=O)c3ccccc3C1=O)C2c1ccc([N+](=O)[O-])cc1 (centres undefined)	-	-7.9
COCCn1c(C)nnc1SCC(=O)NNC(=O)c1ccc(Br)cc1	-	-
COc1ccccc1C(=O)NNC(=O)c1ccc(F)cc1	.	-
Cc1ccc(N2CC(NC(=O)C3CC3)CC2=O)cc1 (centres undefined)	-	-
CC(C)OC(=O)Cn1nc(C(c2ccccc2)c2ccccc2)oc1=O	.	-
CCN1CCSc2ccc(C(=O)NCc3ccccc3Br)cc21	-	-6.14
O=C(C[n+]1ccc(C(=O)NCc2ccccc2)cc1)c1ccc(Cl)cc1	-	-
O=[N+]([O-])c1ccccc1Oc1ccc(Cl)c2cccnc12	-	-
O=C(Nc1oc2ccccc2c(=O)c1-c1ccc(Br)cc1)c1ccco1	.	-
CCCCN(C(=O)c1ccco1)C1CCS(=O)(=O)C1 (centres undefined)	.	-
CCOC(=O)Cc1csc(NC(=O)Cn2c(=O)oc3ccccc32)n1	.	-
CCOC(=O)c1ccc(-n2c(CCC(=O)O)ccc2-c2ccc(F)cc2)cc1	.	-
CCc1nc(N2CCC(C)CC2)c2oc3ccccc3c2n1	-	-5.9
O=C(C[n+]1cccc2ccccc21)c1ccc(Br)cc1	-	-
O=C(NCCc1cscn1)C1CCC(=O)N(Cc2ccc(Cl)cc2)C1 (centres undefined)	.	-
Cc1ccc(C)c(C2NC(=O)c3ccccc3N2)c1 (centres undefined)	-	-5.6
CCn1cc(S(=O)(=O)Nc2ccc(Cl)cc2F)cn1	-	-
COc1ccccc1CNC(=O)c1sccc1C	.	-
SMILES	KCNQ2 pot	KCNQ2 inh
Cc1ccc(CC(=O)N(Cc2ccccc2)c2ccccn2)cc1	.	-
COCc1cc(C)nc(SCC(=O)Nc2cc(C(F)(F)F)ccc2N2CCOCC2)c1C#N	-	-5.6
CC1Cc2ccccc2N1C(=O)CN1C(=O)NC(C)(CCc2ccccc2)C1=O (centres undefined)	.	-
COc1ccc(-c2cc(C(=O)NCC3CCCO3)c3ccccc3n2)cc1 (centres undefined)	-	-
CCOc1ccc(N(CC(=O)NC2CCCCC2)C(=O)CCC(=O)Nc2cc(C)ccn2)cc1	.	-
COc1ccc(OC)c(NC(=O)Nc2ccc(O)c3ccccc23)c1	.	-
Cc1ccc2oc(C(=O)N3CCN(c4cccc(C)n4)CC3)c(C)c2c1	-	-8.1
COc1cc(C)c(C)cc1S(=O)(=O)n1c(C)nc2ccccc21	.	-
CCOc1ccc(S(=O)(=O)n2nc(C)c(S(=O)(=O)N3CCOCC3)c2C)cc1	-	-
Cc1cc(C(=O)NC2CCCCC2C)c2ccccc2n1 (centres undefined)	.	-
COc1ccc(C(C)=O)cc1CSc1nc2ccccc2c(=O)n1-c1ccccc1	.	-
CCN(CC)c1ccc(NC(=O)c2ccco2)cc1	-	-
Cc1ccc(C)c(SCC(=O)N(C)CC(=O)Nc2ccc(N3CCOCC3)cc2)c1	-	-
COC(=O)C(=CC(=CN(C)C)C=C(C(=O)OC)C(=O)OC)C(=O)OC	.	-
CCN(CC)c1ccc(NC(=O)C2=CCN(S(=O)(=O)c3ccc(F)cc3)CC2)c(C)c1	7.1	-
Cc1ccc(OCCC(=O)OC(C)C(=O)Nc2c(C)n(C)n(-c3ccccc3)c2=O)cc1 (centres undefined)	-	-
COc1cc(C2C3=C(CC(C)(C)CC3=O)N(C)C3=C2C(=O)CC(C)(C)C3)cc(Br)c1O	.	-
CC(C)(C)n1nnnc1C(c1cccc(C#N)c1)N1CCC(Cc2ccccc2)CC1 (centres undefined)	-	-
O=c1c2ccccc2sc2ccc(C#CC3(O)CCCCC3)cc12	.	-
COC(=O)c1cccc(NC(=O)c2ccc3c(c2)C(=O)N(Cc2cccnc2)C3=O)c1C	.	-
CCCCN(CC)C(=O)c1oc2ccc(S(=O)(=O)N3CCCC3)cc2c1C	.	-
COc1ccc(O[C@H]2C=C[C@@H](c3ccccc3)O[C@@H]2CO/N=C(\C)CCN2CCc3nc(-c4ccccc4)c(-c4ccccc4)cc3C2)cc1	7.5	-
O=C1OC(c2ccccc2)=C/C1=C/N1CCCCC1	.	-
COc1ccc(Br)cc1/C(C)=N/NC1=NCCN1	-	-
O=S(=O)(N/N=C/c1ccc(Cl)cc1)c1ccc(Cc2ncc(C(F)(F)F)cc2Cl)s1	-	-6.2
COC(=O)c1ccc2c(c1)C(C)(C)C(/C=C/c1ccc(O)cc1)=[N+]2C	.	-
